Assay results: PubChem BioAssay
Calls of active or inactive are those of the source.

Legend:
[1] = system: Plasmodium falciparum Sir2 (PF13_0152, Sir2A); test: pfSir2 binders on small-molecule microarrays, primary screen, biochemical, small-molecule microarray, 635 nm fluorescence (AID 1098); conditions: small-molecule microarray binding, fluorescence 635 nm; higher = more signal;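 note: score merges spot fluorescence intensity with its signal-to-noise ratio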
[2] = small-molecule microarray binders of probe aDKK1, primary screen, biochemical, biotinylated probe, 635/667 nm fluorescence (AID 1099); conditions: higher = more signal;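 note: score merges 667nm spot fluorescence with signal to noise across triplicate slides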
[3] = small-molecule microarray binders of probe aCHRDL2, primary screen, biochemical, biotinylated probe, 635/667 nm fluorescence (AID 1100); conditions: higher = more signal
[4] = splicing luciferase reporter signal modulators, primary screen, spliceosome inhibition project, cell-based, HEK293, splice +/- reporter (AID 1101); conditions: luminescence, 24 h, higher = more signal, called active from +8 up or from −8 down;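 note: HEK293 cells carrying a splicing-competent luciferase reporter gene; test concentration not given here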
[5] = target: Fibroblast growth factor 10 (Homo sapiens) (UniProt O15520); test: FGF10 binders on small-molecule microarrays, primary screen, biochemical, small-molecule microarray, 635 nm fluorescence (AID 1102); conditions: FGF10 binding, fluorescence 635 nm, higher = more signal
[6] = system: glycogen synthase kinase-3 (GSK3A per assay name; protocol says GSK3B); test: GSK3 binders on small-molecule microarrays, primary screen, biochemical, small-molecule microarray, 635 nm fluorescence, GSK3A (AID 1103); conditions: small-molecule microarray binding, fluorescence 635 nm; higher = more signal; note: the record names both GSK3A and GSK3B
[7] = target: Epidermal growth factor receptor (Homo sapiens) (UniProt P00533); test: EGFR binders on small-molecule microarrays, primary screen, biochemical, small-molecule microarray, 635 nm fluorescence (AID 1104); conditions: EGFR binding, higher = more signal;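 note: score merges 667 nm emission intensity with spot signal to noise over triplicate slides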
[8] = target: Follistatin-related protein 3 (Homo sapiens) (UniProt O95633); test: FSTL3 binders on small-molecule microarrays, primary screen, biochemical, small-molecule microarray, 635 nm fluorescence (AID 1105); conditions: FSTL3 binding, higher = more signal;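 note: score merges emission near 667 nm and signal to noise per printed spot across three slides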
[9] = target: Dickkopf-related protein 1 (Homo sapiens) (UniProt O94907); test: DKK1 binders on small-molecule microarrays, primary screen, biochemical, small-molecule microarray, 635 nm fluorescence scan (AID 1106); conditions: DKK1 binding, higher = more signal;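 note: score merges emission near 667 nm with signal to noise over three replicate slides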
[10] = system: Inhibin beta A chain (activin A); test: INHBA (activin A) binders on microarrays, primary screen, biochemical, small-molecule microarray, 635 nm fluorescence scan (AID 1107); conditions: small-molecule microarray binding, higher = more signal;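 note: mouse activin A protein probed at 4.33 µg/mL on printed slides; score merges bound-protein fluorescence near 667 nm with spot signal-to-noise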
[11] = system: Human papillomavirus type 1a protein E7 (residues 44-93); test: HPV1a E7 fragment binders on microarrays, primary screen, biochemical, small-molecule microarray, residues 44-93, 635 nm fluorescence (AID 1108); conditions: small-molecule microarray binding, fluorescence 635 nm; higher = more signal;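 note: E7 fragment applied at 1 µg/mL in TBST for 1 h at 4 C; score combines spot fluorescence with its signal to noise ratio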
[12] = modulators of HCV replicon luciferase signal, primary screen, HCV replication inhibitor project, Huh7 cells, luciferase reporter (AID 1109); conditions: 48 h, higher = more signal;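 note: huh7 hepatoma cells harbouring a luciferase neomycin HCV replicon reporter; luciferase luminescence as measure of HCV replicon replication; test concentration not given here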
[13] = target: Left-right determination factor 2 (Homo sapiens) (UniProt O00292); test: LEFTY2 binders on small-molecule microarrays, primary screen, biochemical, small-molecule microarray, 635 nm fluorescence scan (AID 1110); conditions: LEFTY2 binding, higher = more signal
[14] = target: Calmodulin-1 (Homo sapiens) (UniProt P0DP23); test: CALM1 binders on microarrays, EGTA buffer, profiling panel, biochemical, small-molecule microarray, Cy5-labelled CALM1 (AID 1111); conditions: Cy5-CALM1 binding fluorescence, higher = more signal;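 note: labelled calmodulin applied in Tris saline Tween buffer holding calcium plus EGTA and DTT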
[15] = target: Calmodulin-1 (Homo sapiens) (UniProt P0DP23); test: calcium-bound CALM1 binders on microarrays, profiling panel, artefact control for SMM control-protein annotation, biochemical, small-molecule microarray, Cy5-labelled CALM1, plus calcium (AID 1112); conditions: Cy5-CALM1 binding fluorescence, higher = more signal;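 note: score merges spot fluorescence with signal to noise from triplicate slides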
[16] = small-molecule microarray binders of probe aWnt5a, primary screen, biochemical, biotinylated probe, 635/667 nm fluorescence (AID 1113); conditions: higher = more signal;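 note: score merges 667 nm fluorescence intensity with signal-to-noise per printed feature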
[17] = small-molecule microarray binders of probe aShh, primary screen, biochemical, biotinylated probe, 635/667 nm fluorescence (AID 1114); conditions: higher = more signal;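 note: probe is biotin-labelled aShh protein from a stem cell growth factor screen; measures binding of labelled protein to compounds printed on the slide; score merges feature fluorescence at 667 nm with signal-to-noise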
[18] = small-molecule microarray binders of probe aNog, primary screen, biochemical, biotinylated probe, 635/667 nm fluorescence (AID 1115); conditions: higher = more signal;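 note: probe is biotinylated aNog protein used at 0.15 µg/mL for 1 h at 4 C; z-score combines 667 nm fluorescence of each spot with its signal to noise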
[19] = target: Torsin-1A-interacting protein 1 (Homo sapiens) (UniProt Q5JTV8); test: LAP1 binders from COS7 cell lysate, primary screen, small-molecule microarray, 635/667 nm fluorescence (AID 1116); conditions: COS7-hLAP1 lysate binding, 635 nm fluorescence, higher = more signal
[20] = target: Alpha-bungarotoxin (Bungarus multicinctus) (UniProt P60615); test: alpha-bungarotoxin binders on microarray, profiling panel, artefact control for SMM control protein annotation, biochemical, small-molecule microarray, Alexa647 label, 635/667 nm fluorescence (AID 1117); conditions: alpha-BTX-A647 binding fluorescence, higher = more signal
Chain of Alpha-bungarotoxin (Bungarus multicinctus) (P60615 whole entry, looked up): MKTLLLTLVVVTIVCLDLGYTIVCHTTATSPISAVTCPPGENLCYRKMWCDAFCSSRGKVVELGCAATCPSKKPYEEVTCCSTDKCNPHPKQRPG

Chain of Dickkopf-related protein 1 (Homo sapiens) (O94907 whole entry, looked up): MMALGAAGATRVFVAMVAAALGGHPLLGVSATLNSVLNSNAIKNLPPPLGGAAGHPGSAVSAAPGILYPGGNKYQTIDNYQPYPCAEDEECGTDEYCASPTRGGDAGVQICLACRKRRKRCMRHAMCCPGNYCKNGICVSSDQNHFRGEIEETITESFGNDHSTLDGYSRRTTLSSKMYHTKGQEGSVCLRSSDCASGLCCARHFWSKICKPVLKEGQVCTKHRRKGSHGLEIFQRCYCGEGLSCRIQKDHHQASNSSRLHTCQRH
Chain of Follistatin-related protein 3 (Homo sapiens) (O95633 whole entry, looked up): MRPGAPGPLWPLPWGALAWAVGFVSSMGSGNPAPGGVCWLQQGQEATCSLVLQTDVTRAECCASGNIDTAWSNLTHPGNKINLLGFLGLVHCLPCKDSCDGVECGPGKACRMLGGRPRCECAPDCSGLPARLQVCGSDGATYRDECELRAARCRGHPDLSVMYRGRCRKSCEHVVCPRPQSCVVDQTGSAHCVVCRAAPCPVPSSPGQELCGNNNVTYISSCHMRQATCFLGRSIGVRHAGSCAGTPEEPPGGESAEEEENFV
Chain of Left-right determination factor 2 (Homo sapiens) (O00292 whole entry, looked up): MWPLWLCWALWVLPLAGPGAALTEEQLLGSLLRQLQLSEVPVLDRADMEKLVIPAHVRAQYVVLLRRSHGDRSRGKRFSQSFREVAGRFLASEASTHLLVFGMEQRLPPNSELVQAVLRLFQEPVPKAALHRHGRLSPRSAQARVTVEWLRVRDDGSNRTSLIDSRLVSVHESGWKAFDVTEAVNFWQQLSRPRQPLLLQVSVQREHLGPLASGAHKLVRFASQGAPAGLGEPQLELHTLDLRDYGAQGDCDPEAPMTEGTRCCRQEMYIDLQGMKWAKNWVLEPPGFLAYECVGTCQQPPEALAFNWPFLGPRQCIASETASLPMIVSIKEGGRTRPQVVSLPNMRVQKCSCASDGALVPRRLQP
Chain of Epidermal growth factor receptor (Homo sapiens) (P00533 whole entry, looked up): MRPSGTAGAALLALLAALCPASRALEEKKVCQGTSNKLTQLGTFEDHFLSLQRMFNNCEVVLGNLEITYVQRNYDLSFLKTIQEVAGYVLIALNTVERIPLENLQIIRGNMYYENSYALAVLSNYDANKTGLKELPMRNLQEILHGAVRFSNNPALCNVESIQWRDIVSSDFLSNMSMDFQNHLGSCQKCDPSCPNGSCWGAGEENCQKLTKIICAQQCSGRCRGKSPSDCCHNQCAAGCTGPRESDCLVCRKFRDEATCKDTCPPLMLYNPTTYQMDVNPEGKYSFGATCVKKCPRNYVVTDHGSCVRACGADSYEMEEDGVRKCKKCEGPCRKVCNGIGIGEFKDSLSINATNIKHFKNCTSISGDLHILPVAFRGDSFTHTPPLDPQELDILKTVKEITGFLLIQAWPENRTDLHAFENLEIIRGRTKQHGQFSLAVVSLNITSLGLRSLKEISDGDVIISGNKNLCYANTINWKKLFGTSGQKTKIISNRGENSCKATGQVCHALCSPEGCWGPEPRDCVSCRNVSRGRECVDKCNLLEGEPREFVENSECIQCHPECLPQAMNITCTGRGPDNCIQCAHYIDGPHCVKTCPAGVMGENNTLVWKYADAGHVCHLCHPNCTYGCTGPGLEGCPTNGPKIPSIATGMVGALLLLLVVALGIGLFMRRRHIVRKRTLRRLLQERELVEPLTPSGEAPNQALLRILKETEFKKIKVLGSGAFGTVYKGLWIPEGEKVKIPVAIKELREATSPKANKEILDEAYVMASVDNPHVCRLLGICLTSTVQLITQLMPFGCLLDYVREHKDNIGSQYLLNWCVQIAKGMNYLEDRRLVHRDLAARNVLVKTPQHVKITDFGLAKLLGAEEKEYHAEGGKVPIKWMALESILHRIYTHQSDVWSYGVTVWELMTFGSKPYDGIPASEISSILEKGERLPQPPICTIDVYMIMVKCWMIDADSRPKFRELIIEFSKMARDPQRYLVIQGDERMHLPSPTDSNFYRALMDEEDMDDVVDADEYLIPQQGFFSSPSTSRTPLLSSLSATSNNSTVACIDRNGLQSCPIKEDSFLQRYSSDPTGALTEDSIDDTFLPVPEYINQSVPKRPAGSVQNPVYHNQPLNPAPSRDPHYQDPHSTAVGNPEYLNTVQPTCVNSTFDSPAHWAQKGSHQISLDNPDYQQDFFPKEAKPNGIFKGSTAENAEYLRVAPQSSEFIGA
Chain of Torsin-1A-interacting protein 1 (Homo sapiens) (Q5JTV8 whole entry, looked up): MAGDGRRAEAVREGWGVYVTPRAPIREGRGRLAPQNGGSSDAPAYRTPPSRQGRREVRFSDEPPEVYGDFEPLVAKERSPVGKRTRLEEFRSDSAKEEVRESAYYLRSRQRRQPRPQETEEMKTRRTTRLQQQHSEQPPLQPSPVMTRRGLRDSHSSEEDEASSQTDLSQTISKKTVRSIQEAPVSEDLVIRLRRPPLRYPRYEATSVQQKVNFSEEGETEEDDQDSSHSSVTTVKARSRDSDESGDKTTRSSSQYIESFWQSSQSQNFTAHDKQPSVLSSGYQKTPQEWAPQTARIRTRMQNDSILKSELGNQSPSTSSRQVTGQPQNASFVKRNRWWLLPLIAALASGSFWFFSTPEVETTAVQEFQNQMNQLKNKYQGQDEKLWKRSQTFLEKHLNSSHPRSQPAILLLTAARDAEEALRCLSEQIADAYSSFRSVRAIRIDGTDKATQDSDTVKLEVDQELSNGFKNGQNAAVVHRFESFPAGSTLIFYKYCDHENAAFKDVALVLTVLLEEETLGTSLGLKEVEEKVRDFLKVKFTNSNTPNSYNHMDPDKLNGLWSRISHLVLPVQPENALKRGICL
Chain of Fibroblast growth factor 10 (Homo sapiens) (O15520 whole entry, looked up): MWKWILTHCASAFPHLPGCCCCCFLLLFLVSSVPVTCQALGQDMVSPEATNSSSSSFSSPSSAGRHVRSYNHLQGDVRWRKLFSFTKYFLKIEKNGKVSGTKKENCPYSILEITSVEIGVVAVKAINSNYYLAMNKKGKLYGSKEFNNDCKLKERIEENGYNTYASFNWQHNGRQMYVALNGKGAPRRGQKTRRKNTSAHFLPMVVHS

SMILES	composite z-score [1]	composite z-score [2]	composite z-score [3]	z-score [4]	composite z-score [5]	composite z-score [6]	composite z-score [7]	composite z-score [8]	composite z-score [9]	composite z-score [10]	composite z-score [11]	z-score [12]	composite z-score [13]	composite z-score [14]	composite z-score [15]	composite z-score [16]	composite z-score [17]	composite z-score [18]	composite z-score [19]	composite z-score [20]
CC(C)(C)OC(=O)CC[C@]1(C(=O)O)COC(c2ccc(OCCCO)cc2)=N1	0.337	0.768	0.553	0.14 (inactive)	-0.577	-0.69	-0.609	-1.2	-1.51	0.469	0.191	0.0847	-0.225	0.155	0.568	0.105	0.0326	0.609	0.672	-0.582
CCOC(=O)C[C@H]1[C@H](OC(=O)c2cc3ccccc3oc2=O)[C@@H](NC(=O)c2ccc3ccccc3n2)c2cc(OCCCO)ccc2N1C(=O)c1ccc2ccccc2n1	0.522	0.273	-0.033	0.613 (inactive)	1.13	0.743	0.503	1.3	1.01	0.626	0.412	-2.04	1.09	-0.145	-0.36	0.172	0.01	-0.158	0.816	0.214
Cc1ccc(S[C@]2(C(=O)O)CC(=O)N(C3CCCCC3)[C@@H]2c2ccc(CO)cc2)cc1	1.37	-0.0047	0.571	0.134 (inactive)	-0.256	0.739	-0.172	-0.365	0.234	0.378	0.755	-1.2	-0.442	0.381	-1.39	0.0581	0.428	1.1	0.578	0.842
[N-]=[N+]=Nc1ccccc1C[C@]1(C(=O)NCCN2CCOCC2)N=C(c2ccc(OCCCO)cc2)O[C@H]1c1ccccc1N=[N+]=[N-]	1.15	0.63	1.07	-1.41 (inactive)	1.47	1.29	0.472	1.2	0.418	1.18	1.12	-2.49	0.863	1.1	-0.198	0.136	-0.138	1.85	1.51	1.12
N#Cc1ccc(NN2C(C(O)c3ccccc3)C=CC3C(=O)N(c4ccccc4)C(=O)C32)cc1 (stereo not given)	1.3	0.313	0.557	1.3 (inactive)	0.968	-0.353	-0.0382	0.441	-0.257	0.658	0.117	0.335	-0.135	-0.0722	-0.162	0.0797	-0.102	0.642	-0.113	0.153
CCOC(=O)C[C@H]1[C@H](OC(=O)c2ccccc2-c2ccccc2)[C@@H](NC(=O)c2ccccc2)c2cc(OCCCO)ccc2N1C(=O)Cc1ccc(OC)cc1	0.0521	-0.0327	0.0247	-0.269 (inactive)	0.0268	-0.519	-0.104	-0.183	-0.0633	0.264	-0.12	-1.31	-0.0713	-0.026	-0.641	-0.107	-0.289	-0.0877	0.593	0.66
CCCNC(=O)[C@@H]1c2ccccc2C(=O)N(CC23CC4CC(CC(C4)C2)C3)[C@H]1c1ccc(CO)cc1	1.6	0.831	0.718	-0.254 (inactive)	1.12	1.15	0.457	1.23	1.11	0.425	0.772	-1.15	1.03	0.992	0.489	0.189	0.265	0.697	0.986	0.88
CCCNC(=O)[C@@]1(Sc2ccc(C)cc2)CC(=O)N(Cc2ccccc2)[C@@H]1c1ccc(CO)cc1I	0.523	0.806	0.484	-0.494 (inactive)	0.559	0.108	0.183	0.942	0.353	1.47	1.17	-2.64	-0.045	-0.296	0.143	-0.0758	-0.1	0.225	0.285	1.19
CCCC=C(CCC)[C@@H](NC(=O)Cc1ccccc1)c1ccc(C(=O)OC)cc1	0.599	1.52	1.17	0.797 (inactive)	0.395	0.289	0.43	0.514	-0.285	1.26	1.08	-1.11	0.0461	1.22	0.499	0.748	2.15	1.79	-0.481	1.66
CC(C)C(CO)N1C(=O)[C@@H]2[C@H]3C(=O)OCC=C[C@H]3OC23C=CCN(CCN2CCOCC2)C(=O)[C@@H]13 (stereo not given in full)	1.15	-0.385	-0.538	0.653 (inactive)	-0.505	-0.118	-0.409	0.351	0.286	0.934	-0.0831	-0.911	-0.0025	-0.229	-1.32	-0.176	-0.0709	-0.0719	-0.128	0.451
CC(C)CNC(=O)[C@@]1(c2ccc([N+](=O)[O-])cc2)CC(=O)N(C(C)C)[C@@H]1c1ccc(CO)cc1	0.832	-0.258	1.08	-0.372 (inactive)	-1	-1.02	-0.362	-0.129	-1.59	0.07	0.212	-0.687	-1.53	-0.505	0.739	-0.12	-0.0738	-0.428	-0.534	-0.186
